Laboratory results as given in PubChem BioAssay (Tox21).
Several values for one entry are separate records, joined by “and”; a condition that tells them apart may be missing. Equal values may be shown once. Activity calls are given as the source filed them. A call without a number means that no potency is given here. Calls come from the whole dose curve.

Target: Acetylcholinesterase (Homo sapiens) (UniProt P22303)
Test: Acetylcholinesterase (AChE) small molecule antagonists: enzyme-based qHTS assay with human liver microsomes (AID 1347399); note: nearly all actives have a fitted effect of over 60% in size
Conditions: Potency: qHTS inhibition; series mostly up to 115 µM; activity change, negative = inhibition: at the top concentration
Text: National Center for Advancing Translational Sciences [NCATS]
Division of Preclinical Innovation [DPI]
U.S. Environmental Protection Agency [EPA]
National Institutes of Environmental Health Sciences [NIEHS]
National Toxicology Program [NTP]
U.S. Food and Drug Administration [FDA]
Acetylcholinesterase (AChE) is the primary cholinesterase in the body that hydrolyzes a key neurotransmitter, acetylcholine. Inhibition of AChE activity can lead to neurotoxicity. The known inhibitors include organophosphorous pesticides (OP), chemical warfare agents, drugs, and various phytochemicals. Some compounds like OP compounds may need metabolic activation to be active AChE inhibitors. The cytochrome P450 (CYP) superfamily in the human microsomes is responsible for the metabolism of various endogenous and exogenous compounds.
An enzyme-based assay with the recombinant human AChE, human liver microsomes and Amplite Colormetric acetylcholinesterase assay kit (AAT Bioquest, Sunnyvale, CA) was used to evaluate compounds in the Tox21 10K library that need metabolic activation for AChE inhibition. The assay uses 5, 5-dithiobis-(2-nitrobenzoic acid) (DTNB) to quantify the thiocholine produced from the hydrolysis of acetylthiocholine by AChE.
Tox21 Assay Protocol Summary:
For the enzyme-based AChE assay with microsomes addition, a mixture of human AChE (50 mU/mL) and human liver microsomes (0.25 mg/mL, final concentration) in 3 uL/well was dispensed into black, clear-bottom 1536-well plates using a Multidrop Combi dispenser (Thermo Scientific, MA). Then, 23 nL of compound or DMSO (vehicle control) was transferred into the assay plates by a Pintool Station (Wako Automation, CA). Following compound addition, 1 uL of NADPH (0.25 mg/mL, final concentration) was transferred to the assay plate by a Flying Reagent Dispenser (Beckman Coulter, CA). The plates were incubated for 30 min at 37 C and 5% CO2, followed by the addition of 4 uL of colorimetric detection cocktail solution (DTNB, acetylthiocholine) into each well using a Flying Reagent Dispenser (Beckman Coulter, CA) and then 10 min incubation at room temperature.
Potency is the fitted concentration of half-maximal effect.

Sequence of Acetylcholinesterase (Homo sapiens) (P22303 whole entry, looked up): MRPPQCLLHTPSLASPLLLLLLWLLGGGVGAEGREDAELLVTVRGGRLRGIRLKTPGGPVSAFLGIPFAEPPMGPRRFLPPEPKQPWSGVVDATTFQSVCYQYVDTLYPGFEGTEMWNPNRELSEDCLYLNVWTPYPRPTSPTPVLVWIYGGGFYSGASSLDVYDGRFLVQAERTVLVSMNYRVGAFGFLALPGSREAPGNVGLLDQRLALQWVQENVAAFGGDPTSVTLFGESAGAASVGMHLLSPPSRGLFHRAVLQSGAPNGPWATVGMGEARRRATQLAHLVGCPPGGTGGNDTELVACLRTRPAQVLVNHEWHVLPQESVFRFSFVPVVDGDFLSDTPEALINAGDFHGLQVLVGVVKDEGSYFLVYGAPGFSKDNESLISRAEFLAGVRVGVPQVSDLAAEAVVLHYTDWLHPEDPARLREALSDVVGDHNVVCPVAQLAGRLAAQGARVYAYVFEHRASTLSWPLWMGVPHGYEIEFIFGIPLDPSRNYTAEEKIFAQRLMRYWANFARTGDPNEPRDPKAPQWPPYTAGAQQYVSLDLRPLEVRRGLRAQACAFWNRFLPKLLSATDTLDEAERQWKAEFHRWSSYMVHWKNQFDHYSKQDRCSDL

Compound	Potency	activity change, negative = inhibition
CC(C)Oc1cc(-n2nc(C(C)(C)C)oc2=O)c(Cl)cc1Cl	inactive	–
CC(C)=CC1C(C(=O)OCc2coc(Cc3ccccc3)c2)C1(C)C (stereo not given)	inactive	–
C=CC(=O)OCCO	inactive	–
CC(O)CCO (stereo not given)	inactive	–
CCCCCc1cc(O)cc(O)c1	inactive	–
Nc1ccc(-c2ccccc2)cc1	inactive	–
CCCCCCCCCCCOC(=O)c1ccccc1C(=O)OCCCCCCCCCCC	inactive	–
O=Cc1ccco1	inactive	–
Cc1c(COC(=O)[C@@H]2[C@H](/C=C(\Cl)C(F)(F)F)C2(C)C)cccc1-c1ccccc1	inactive	–
COP(=S)(OC)Oc1ccc([N+](=O)[O-])cc1	inactive	–
Brc1ccc(Oc2cc(Br)c(Br)cc2Br)c(Br)c1	inactive	–
O=c1oc2ccccc2c(O)c1C(CC(O)c1ccc(-c2ccc(Br)cc2)cc1)c1ccccc1 (stereo not given)	inactive	–
CCOc1cc(Oc2ccc(C(F)(F)F)cc2Cl)ccc1[N+](=O)[O-]	inactive	–
C#C[C@]1(O)CC[C@H]2[C@@H]3CCC4=CC(=O)CC[C@]4(C)[C@H]3CC[C@@]21C	inactive	–
c1ccc(-c2cccc(-c3ccccc3)c2)cc1	inactive	–
Nc1cccnc1	inactive	–
CCC(CC)Nc1c([N+](=O)[O-])cc(C)c(C)c1[N+](=O)[O-]	inactive	–
CN(C)c1ccc(C(=O)c2ccc(N(C)C)cc2)cc1	inactive	–
CCOCN(C(=O)CCl)c1c(C)cccc1CC	inactive	–
O=C(NC(=O)c1c(F)cccc1F)Nc1ccc(Cl)cc1	inactive	–

Compound	Potency	activity change, negative = inhibition
Nc1ccc(Cl)c(Cl)c1	inactive	–
CCOC(=O)C(C)OC(=O)c1cc(Oc2ccc(C(F)(F)F)cc2Cl)ccc1[N+](=O)[O-] (stereo not given)	inactive	–
CCN(CC)C(=O)SCc1ccc(Cl)cc1	inactive	–
NC(=S)Nc1ccccc1	inactive	–
Nn1cnnc1	inactive	–
CCC(C)(c1ccc(O)cc1)c1ccc(O)cc1	inactive	–
Nc1c(Cl)cc([N+](=O)[O-])cc1Cl	inactive	–
c1nc[nH]n1	inactive	–
Nc1ccncc1	inactive	–
CCCCC(CC)COC(=O)c1ccc(C(=O)OCC(CC)CCCC)c(C(=O)OCC(CC)CCCC)c1 (stereo not given)	inactive	–
Oc1cc(Cl)ccc1Cl	inactive	–
CC(C)N(C(=O)SCC(Cl)=C(Cl)Cl)C(C)C	inactive	–
O=P(Oc1ccccc1)(Oc1ccccc1)Oc1ccccc1	35.4 µM (active) and 71 µM (active)	–
CCC(C)c1cc([N+](=O)[O-])cc([N+](=O)[O-])c1O (stereo not given)	inactive	–
O=C(O)CC[N+](=O)[O-]	–	-6.37% (inactive)
CCN(CC)N=O	inactive	–
CCC(C)c1ccc(O)cc1 (stereo not given)	inactive	–
C#CCOS(=O)OC1CCCCC1Oc1ccc(C(C)(C)C)cc1 (stereo not given)	inactive	–
CCN(CC)C(=O)/C(Cl)=C(\C)OP(=O)(OC)OC	inactive	–
N#CCCCl	inactive	–
